Laboratory results taken from PubChem BioAssay AID1851 (National Center for Advancing Translational Sciences (NCATS), 2009).
Where “and” joins values, the source holds several entries; their conditions need not be identical. Identical values can stand only once. Out of some 16,000 compounds screened, about 2,600 (16%) were called active. About 20% were inconclusive and are not listed. Calls come from the whole dose curve; as a rule, active = well fitted curve in the direction sought with a large enough effect; inconclusive = small, poorly fitted or top-dose-only effect, or effect the other way; inactive = no such curve, though single readings can be large or run the other way. Not all results are given here. Square brackets hold non-standard residues; d marks the D form. Peptide text beside a SMILES is read from it.

Biological target: Cytochrome P450 2D6 (Homo sapiens) (UniProt P10635)
Assay: Cytochrome panel assay with activity outcomes
Conditions: recombinant CYP, pro-luciferin dealkylation, luminescence, p450-cyp2d6; series mostly up to 57.1 µM
% is set by controls: 0 for no effect and ±100 for the full control effect.

Chain of Cytochrome P450 2D6 (Homo sapiens) (P10635 whole entry, looked up): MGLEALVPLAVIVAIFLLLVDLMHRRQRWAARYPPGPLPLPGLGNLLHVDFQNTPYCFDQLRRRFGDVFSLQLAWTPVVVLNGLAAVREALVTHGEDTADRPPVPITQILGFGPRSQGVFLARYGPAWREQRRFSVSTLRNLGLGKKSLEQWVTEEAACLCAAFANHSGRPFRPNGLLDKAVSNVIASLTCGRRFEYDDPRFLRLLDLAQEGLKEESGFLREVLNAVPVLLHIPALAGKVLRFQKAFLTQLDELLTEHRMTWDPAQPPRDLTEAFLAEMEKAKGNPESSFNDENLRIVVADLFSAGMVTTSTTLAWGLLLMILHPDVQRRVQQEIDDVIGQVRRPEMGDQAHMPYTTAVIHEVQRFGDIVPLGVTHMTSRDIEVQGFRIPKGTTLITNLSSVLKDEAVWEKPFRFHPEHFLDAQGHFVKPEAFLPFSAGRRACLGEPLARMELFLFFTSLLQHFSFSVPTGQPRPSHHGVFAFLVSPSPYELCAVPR

| Compound | AC50 | activity, negative = inhibition |
| --- | --- | --- |
| NC(=O)c1ccc(NC(=O)C2CCCO2)cc1 (configuration not stated) | inactive |  |
| Cc1ccc(NC(=S)NCCN2CCOCC2)cc1C | inactive |  |
| CC1(C)CC2(CC(C)(C(=O)CSc3nc4ccccc4s3)OC2=O)C(=O)O1 (configuration not stated) | inactive |  |
| COc1cccc(-c2ccc3ncnc(NC4CCNCC4)c3c2)c1 | inactive |  |
| CCCCc1nc(SCC(=O)Nc2ncccn2)n[nH]1 | inactive |  |
| O=[N+]([O-])c1ccc2c(c1)S(=O)c1ccccc1-2 (configuration not stated) |  | -5.2% [at 11.4 µM] (inactive) |
| COc1ccc(C(=O)/C=C(/C)N(C)C)cc1 | inactive |  |
| CN1[C@@H]2CC[C@H]1CC(OC(c1ccccc1)c1ccccc1)C2 (some centres not stated) | 2 µM (active) and 1.26 µM (active) |  |
| CC(C)c1cc(C(F)(F)F)nc(NNc2nc(C(C)C)cc(C(F)(F)F)n2)n1 | 0.126 µM (active) |  |
| Clc1ccccc1-c1ccc2ncnc(N3CCNCC3)c2c1 | inactive |  |
| O=[N+]([O-])c1cccc(/C=N\Nc2ccc3ccccc3n2)c1O | 3.16 µM (active) |  |
| O=C(CSCc1ccccc1)Nc1ccc(S(=O)(=O)N2CCOCC2)cc1 | 6.31 µM (active) |  |
| CN1CCN(c2ncc3nc(-c4cc(F)cc(F)c4)c(=O)n(C4CC4)c3n2)CC1 | inactive |  |
| CCOc1ccc(N2C(=O)CN=C2Nc2ccccc2F)cc1 | inactive |  |
| COCCCNC(=O)C(=O)N/N=C/c1ccc(OCC(=O)Nc2cccc(Cl)c2C)c(OC)c1 | inactive |  |
| CN1CCCC2(CCN(C(=O)c3cc(C(F)(F)F)cc(C(F)(F)F)c3)CC2)C1 | inactive |  |
| O=C(COC(=O)c1cccnc1Nc1cccc(C(F)(F)F)c1)NCc1ccc2c(c1)OCO2 | 1.12 µM (active) |  |
| CCOC(=O)c1c(NC(=O)CCc2ccc(CC)o2)sc(C)c1C | inactive |  |
| O=C1CN(C(=O)c2ccc(Br)o2)C(c2ccc(F)cc2)c2cc(Cl)ccc2N1 (configuration not stated) | inactive |  |
| O=C(CN1C(=O)c2cccc3cccc(c23)C1=O)N1CCCCCC1 | inactive |  |
| CCCCNc1cc(=O)oc2ccccc12 | inactive |  |
| COc1ccc(-c2csc(NC(=O)Cn3nc(C)cc3C)n2)cc1 | inactive |  |
| CC(=O)Nc1ccc(C(=O)NNC(=O)CCc2ccccc2)cc1 | inactive |  |

| Compound | AC50 | activity, negative = inhibition |
| --- | --- | --- |
| O=C(O)c1cccc(CN2CCCCC2)c1 | 1 µM (active) |  |
| Cc1cccc2nc(C(F)(F)F)nc(=O)n12 | inactive |  |
| CC(C)c1ccccc1S(=O)c1ccccc1C(C)(C)O (configuration not stated) |  | -12.8% [at 11.4 µM] (inactive) |
| c1ccc(C2CCC(N3CCC(N4CCCCC4)CC3)CC2)cc1 (configuration not stated) | 14.1 µM (active) |  |
| c1cncc(CNc2ccnc(-c3ccc4c(c3)OCO4)n2)c1 | 10 µM (active) |  |
| COC(=O)c1cc(/C=C/c2ccccc2)on1 | inactive |  |
| CCOc1cccc(OCCCNCCCOC)c1 | 11.2 µM (active) |  |
| NC1(C(=O)O)C[C@@H](C(=O)O)[C@H](C(=O)O)C1 | inactive |  |
| CC(C)(SCc1ccccc1)[C@H](N)C(=O)O |  | 1.44% [at 11.4 µM] (inactive) |
| CCCSc1nnc2n(N)c(=O)c3ccccc3n12 | inactive |  |
| O=C(Nc1ccc2oc(=O)c(C(=O)O)cc2c1)Oc1ccccc1 |  | -5.11% [at 11.4 µM] (inactive) |
| Cc1cccnc1NC(=O)C12CCC(C)(C(=O)O1)C2(C)C (configuration not stated) | inactive |  |
| CC(=O)O[C@@H](C)C[N+](C)(C)C | inactive |  |
| C/C(=N\O)c1ccc2[nH]ccc2c1 | inactive |  |
| CC1(C)CCC(NC(=O)[C@H](N)CCC(=O)O)CC1 | inactive |  |
| COc1ccc(CNC(=O)C2CC(c3cccc([N+](=O)[O-])c3)=NO2)cc1 (configuration not stated) | 5.01 µM (active) |  |
| Cc1cccc(NS(=O)(=O)c2c(C)n[nH]c2C)c1 | inactive |  |
| Cc1o[nH]c(=O)c1CC[C@H](N)C(=O)O | inactive |  |
| N[C@@H](Cc1ccc(O)c(O)c1)C(=O)O | inactive |  |
| Cc1cc(C(=O)Nc2ccc(N3CCOCC3)cc2)c2ccccc2n1 | 14.1 µM (active) |  |
| CCN(CC)S(=O)(=O)c1ccc(C(=O)Nc2ncn(Cc3ccccc3)n2)cc1 | inactive |  |
| COc1ccc2[nH]cc(CCNc3ccnc(-c4ccc(N(C)C)cc4)n3)c2c1 | 10 µM (active) |  |
| O=C(N/N=C/c1ccc(Cl)cc1Cl)Nc1ccccc1 | inactive |  |

| Compound | AC50 | activity, negative = inhibition |
| --- | --- | --- |
| CCCCOC(=O)Nc1ccccc1C(=O)OC | inactive |  |
| Cc1cc2c(=O)[nH]c(N)nc2nc1C |  | 14.7% [at 11.4 µM] (inactive) |
| COCCNC(=O)CSc1nc2cc(OC)c(OC)cc2c(=O)n1Cc1ccco1 | inactive |  |
| CC(C)(C)C1CCc2c(C(=O)N/N=C/c3cccs3)csc2C1 (configuration not stated) | inactive |  |
| CCc1ccc2c(c1)cc(CN(C(=S)Nc1cccc(C)c1)C1CC1)c1nnnn12 | inactive |  |
| Cc1ccc(S(=O)(=O)N[C@@H]2COC(=O)C/C=C\[C@H](C)COC(=O)N[C@@H](C)C(=O)C/C=C\[C@H]2C)cc1 |  | 2.75% [at 11.4 µM] (inactive) |
| CCOc1cc(NC(=S)NCC2CCCO2)c(OCC)cc1NC(=O)c1cccc(C)c1 (configuration not stated) | inactive |  |
| CSCC[C@H](C=O)NC(=O)[C@H](CC(C)C)NC(=O)[C@H](CC(C)C)NC(C)=O (Ac-Leu-Leu-[dM]-aldehyde) | inactive |  |
| COC(=O)C/C=C\[C@@H](C)[C@@H](/C=N\O[C@@H](C)c1cc(-c2c(C)cc(C)cc2C)no1)OC |  | -10.8% [at 11.4 µM] (inactive) |
| O=C(O)[C@@H]1[C@@H]2C[C@H]([C@@H](Br)[C@H]2N2C(=O)CCC2=O)[C@@H]1C(=O)O |  | -2.86% [at 11.4 µM] (inactive) |
| CC(=O)c1cc(C#N)c(Oc2cccc(C(F)(F)F)c2)nc1C | inactive |  |
| COc1cc(/C=C(\C#N)C(=O)NCC2CCCO2)c([N+](=O)[O-])cc1OC (configuration not stated) | inactive |  |
| Cc1cc([N+](=O)[O-])ccc1NCc1ccccc1 | 15.8 µM (active) |  |
| COc1cc(=O)n(C)c2c(OC[C@@H](O)C(C)(C)O)cccc12 | inactive |  |
| O=C(O)c1c[nH]c2cc(OCc3ccccc3)ccc2c1=O |  | 4.69% [at 11.4 µM] (inactive) |
| Cn1cc[nH]c1=S | inactive |  |
| CN1CCCN(C2C3CC4CC(C3)CC2C4)CC1 (configuration not stated) | inactive |  |
| O=C(Nc1cccc(C(F)(F)F)c1)c1n[nH]c(Cn2cncn2)n1 | inactive |  |
| CC(=O)N1CCC2(CC1)CN(C(=O)Nc1cccc(C#N)c1)C2 | inactive |  |
| CCNc1nc(NCC)nc(ON=C(C)C)n1 | inactive |  |
| COC(=O)CSc1nnc(CNc2ccc(Cl)cc2)n1-c1ccccc1 | inactive |  |
